PubChem BioAssay (Tox21)
Inconclusive results are not listed. Unmarked numbers belong to inactive results. Calls follow the shape of the dose curve; as a rule, active = well fitted cell-killing curve with a large enough effect in the repeat runs; inconclusive = weak or mixed curves, or effect the other way; inactive = flat fitted curve, though single readings scatter.

assay: qHTS assay to identify small molecule antagonists of the retinoid acid receptor (RAR) signaling pathway - cell viability counter screen (AID 1159551); settings: C3RL4 cells viability, ATP luminescence (CellTiter-Glo), 6 h; series mostly up to 92.4 µM; activity change, negative = cytotoxicity: at the top concentration; also: nearly all actives have a fitted effect of over 35% in size
From the text: U.S. Tox21 Program National Center for Advancing Translational Sciences [NCATS] NIH Chemical Genomics Center [NCGC] U.S. Environmental Protection Agency [EPA] National Institutes of Environmental Health Sciences [NIEHS] National Toxicology Program [NTP] U.S. Food and Drug Administration [FDA] Tox21 Assay Overview: All-trans Retinoic acid (atRA) is the potent natural metabolite of retinol and plays an important role in normal embryonic development and maintenance of cellular phenotype in adult animals. atRA is the activating ligand for the retinoic acid receptors (RARs) which form heterodimers with retinoid X receptors (RXRs) on the retinoic acid response element (RARE). Through activation of the RAR/RXRs nuclear receptors, atRA regulates the transcription of a large number of protein-coding genes and regulatory RNAs. Intracellular levels of atRA are controlled by the retinol signaling pathway (RSP) that regulates the biosynthesis and catabolism of atRA to maintain physiological levels. Chemicals that interfere with the RSP can cause abnormal intracellular levels of atRA and therefore are potential developmental toxicants. To assess compounds for the potential adverse effect on embryonic development through interfering with retinol signaling, a cell-based RARE luciferase reporter gene assay was used. C3RL4 cell line (OARSA/CFSAN/FDA, Laurel, MD) was used to screen Tox21 10K compound library for identifying inhibitors of the RSP. Also cytotoxicity was assessed by determining the viability of cells based on the quantitation of ATP.
Tox21 Assay Protocol Summary: C3RL4 cells were seeded at 1,000/well in 4 uL of assay medium into white solid 1,536-well tissue culture plates (Greiner Bio-One North America Inc. Monroe, NC) using a Multidrop Combi (Thermo Scientific, Waltham, MA) dispenser. After incubation at 37 C and 5% CO2 for an overnight, 23 nL of compounds dissolved in DMSO, positive control or DMSO only were transferred by a Pintool station (Kalypsys, San Diego, CA). One ul of 1 uM (final concentration) of Retinol was added right after the compound addition by using a Flying Reagent Dispenser (FRD) (Aurora Discovery, San Diego, CA). After 6 hr incubation at 37 C and 5% CO2, 5 uL of CellTiter-Glo reagent (Promega Corporation, Madison, WI) was added to each assay plate using an FRD. Luminescence was quantified on a ViewLux plate reader (PerkinElmer, Waltham, MA) after 30 min incubation at room temperature.
% is scaled to controls: 0 for no effect and ±100 for the full control effect.

Point of comparison: `NCC1CCC(C(=O)Oc2ccc(CCC(=O)O)cc2)CC1` (stereo not given), “activity change, negative = cytotoxicity” value 0.311% [at 42.5 µM]. Against it:
- NC(=O)CC[C@@H](N)C(=O)O — lower, -1.1% [at 42.5 µM]
- COc1cc(OC)cc(OC)c1 — lower, -0.0616% [at 42.5 µM]
- COc1cc2nc(N3CCN(C(=O)C4CCCO4)CC3)nc(N)c2cc1OC (stereo not given) — lower, -2.51% [at 42.5 µM]
- CC(=O)/C=C/C=C1/C2CCC(C2)C1(C)C (stereo not given) — lower, -1.05% [at 42.5 µM]
- COC(=O)c1cc(Cl)c(NC(C)=O)cc1OC — higher, 1.79% [at 42.5 µM]
- CN(C)CCc1c[nH]c2ccc(CS(=O)(=O)N3CCCC3)cc12 — lower, -0.956% [at 42.5 µM]
- CC(C)(C)C(=O)NCCCC(=O)O — higher, 3.57% [at 42.5 µM]
- CC(=O)SCC(CC(=O)c1ccc(C)cc1)C(=O)O (stereo not given) — lower, -0.512% [at 42.5 µM]
- CCN1CCN(C(=O)N[C@@H](C(=O)N[C@@H]2C(=O)N3[C@@H]2SC(C)(C)[C@H]3C(=O)O)c2ccccc2)C(=O)C1=O — higher, 2.51% [at 42.5 µM]
- O=C(OOC(=O)c1ccccc1)c1ccccc1 — higher, 0.467% [at 42.5 µM]
- COC(=O)c1ccc(NC(C)=O)cc1OC — higher, 5.29% [at 42.5 µM]
- CC(=O)O[C@@H]1CC2C3CCc4cc(OC(=O)c5ccccc5)ccc4C3CCC2(C)[C@H]1OC(C)=O (stereo not given in full) — lower, -0.802% [at 42.5 µM]
- CNC(=O)c1c(I)c(NC(C)=O)c(I)c(C(=O)O)c1I — higher, 0.541% [at 42.5 µM]

Point of comparison: `CCCCCCCCCCCC(C)=O`, “activity change, negative = cytotoxicity” value 1.17%. Against it:
- CCCCCCC(O)CO (stereo not given) — lower, -0.632%
- CC(O)C(CO)C(C)O (stereo not given) — higher, 3.65%
- CCOC(=O)CC — lower, -3.63%
- CC(C)(C)OC(=O)c1ccccc1C(=O)O — higher, 3.18%
- Nc1cc(S(=O)(=O)O)ccc1O — lower, 0.106%
- N#CC1(N)CCCCC1 — lower, -1.46%
- CC1(C)CC(N)CC(C)(C)N1 — lower, 0.496%
- CCOCCOCCOC(C)=O — higher, 1.35%
- C=COCCCCO — lower, -0.205%
- CCc1ccc(CC)cc1 — lower, 0.992%
- NNC(=O)CCCCC(=O)NN — lower, 0.685%
- CC(CN1CC(=O)NC(=O)C1)N1CC(=O)NC(=O)C1 (stereo not given) — lower, 1.12%
- CC(C)(C)C(=O)CC(=O)C(C)(C)C — lower, -0.177%
- OCCC(F)(F)C(F)(F)C(F)(F)C(F)(F)C(F)(F)C(F)(F)F — higher, 3.74%
- CCCC[O][Al]([O]CCCC)[O]CCCC — higher, 1.81%
- C=CCON/C(CCC)=C1\C(=O)CC(C)(C)C(C(=O)OC)=C1O — lower, -1.74%
- O=C(O)CCCCCCCCCC(=O)O — lower, 0.0274%
- Cc1ccc(OC(=O)CC(C)C)cc1 — lower, 0.867%
- CC(C)c1cc(C(C)C)cc(C(C)C)c1 — higher, 2.58%
- Cc1ccc(O)c([N+](=O)[O-])c1 — lower, -0.983%
- CC(CC(=O)Cl)CC(C)(C)C (stereo not given) — lower, 0.668%
- CCCCCCCCCCCCCC(=O)OCC — higher, 1.55%
- CC(C)=CCC/C(C)=C\C#N — higher, 2.57%
- O=C1c2ccccc2C(=O)N1CO — lower, -2.86%

Molecule `CCCCCCCCCCCCCCCCN(C)C` has an activity change, negative = cytotoxicity of 0.211% [at 8.39 µM].
